Bioassay records as filed in PubChem.
Compounds with a hit are over-represented: about 2.4% of the library has one in this group of screens.
WRN inhibitor – inhibitors of human WRN helicase. WRN helicase unwinding, fluorescent forked duplex, kinetic. Potency, µM (doses to about 114 µM), inactives show top-dose activity change, negative = inhibition, usual class: inhibitors. Q14191. actives 0.46% (n = 360,000); note: % is set by controls: 0 for no effect and ±100 for the full control effect; nearly all actives have a fitted effect of over 55% in size
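WRN at 20 nM final was preincubated with compound for 15 min at room temperature; reaction started with 100 nM forked duplex oligonucleotide carrying fluorophore and quencher plus 2 mM ATP (final). Unwinding followed kinetically by red fluorescence (ex 525/em 598 nm).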
Pol iota inh – DNA polymerase iota (human) inhibition | Q9UNA4 | Pol iota fluorescent replication assay, 10 min | actives 1% (n = 390,000) | Potency, µM (top dose mostly 115 µM), inactives show top-dose activity, negative = inhibition, hits mostly inhibitors
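Fluorescent replication assay read twice, at 0 min and 10 min after adding 50 nM (final) substrate. Enzyme (10 nM) and compounds were first incubated 15 min at room temperature; enzyme-free buffer wells were negative controls.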
POLB inh – blocks human DNA polymerase beta activity; P06746; Pol beta primer extension/strand displacement, fluorescence kinetic; Potency, µM (top dose mostly 114 µM), without a hit: top-dose activity change, negative = inhibition, usual class: inhibitors; actives 1.3% (n = 340,000); note: % is set by controls: 0 for no effect and ±100 for the full control effect
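Preincubation: enzyme (10 nM) with compound, 15 min, RT. Reaction: substrate added to 50 nM final. Reads: 0 and 10 min. Analysis: normalized, Hill fit.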
FEN1 inhibitor – inhibitors of human flap endonuclease 1. P39748. Recombinant FEN1 flap cleavage, fluorescence, 15 min. Potency, µM (titrated, usually from 114 µM), inactives show at the top dose activity change, negative = inhibition, usual class: inhibitors. actives 0.35% (n = 390,000); note: % is set by controls: 0 for no effect and ±100 for the full control effect; nearly all actives have a fitted effect of over 65% in size
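Nuclease activity of 10 nM FEN1 was measured after 15 min of room-temperature exposure to titrated compounds, by adding 50 nM flap substrate and reading plates at 0 and 15 min.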
Pol eta inh – inhibitors of human DNA polymerase eta | Q9Y253 | recombinant Pol eta, fluorescent DNA replication assay | Potency, µM (highest dose often 114 µM), for the others: top-dose activity change, negative = inhibition, most hits filed as inhibitors | actives 1.2% (n = 390,000); note: % is set by controls: 0 for no effect and ±100 for the full control effect
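Pol eta at 10 nM preincubated with compounds 15 min at room temperature; reaction started with fluorescent substrate (50 nM final) and read kinetically at 0 and 10 min.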
Pol kappa inh – blocks human DNA polymerase kappa activity; purified Pol kappa, fluorescent DNA synthesis assay, 10 min; Potency, µM (highest dose often 107 µM), for inactives: top-dose activity, negative = inhibition, most hits filed as inhibitors; actives 0.53% (n = 400,000); AID 588579; note: % is set by controls: 0 for no effect and ±100 for the full control effect
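10 nM Pol kappa preincubated 15 min at room temperature with compounds, then reaction started with substrate at 50 nM final. Fluorescence read kinetically at 0 and 10 min; buffer-only wells served as negative control.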
Starred values were filed as active, the others as inactive; ? = inconclusive; . = no result shown; ! = not confirmed by another sample; [ ] = dose if it differs, or a comment. Calls come from the whole dose curve; as a rule, active = well fitted curve in the direction sought with a large enough effect; inconclusive = small, poorly fitted or top-dose-only effect, or another doubt; inactive = no such curve, though single readings can be large; an effect the other way counts as inactive or inconclusive. Potency is the fitted concentration of half-maximal effect.

SMILES	WRN inhibitor	Pol iota inh	POLB inh	FEN1 inhibitor	Pol eta inh	Pol kappa inh
Cc1cccc(C(=O)OCC(=O)c2ccc(CC(=O)N3CCOCC3)s2)c1C	?	-96%	.	-5%	10µM*	79µM*
Nc1ccc(/C=C/c2ccc3cccnc3c2)cc1	.	-19%	.	3%	.	-1%
CCCCN1C(=O)C(NC(=O)c2ccc(C(C)(C)C)cc2)(C(F)(F)F)C(C(=O)OC)=C1C (stereo unspecified)	.	6%	5%	-22%	-19%	-11%
O=C(CSc1ncccc1C(=O)Oc1ccccc1Cl)Nc1ccc(C(F)(F)F)cc1Cl	.	7%	2%	-15%	-14%	-3%[60.1 µM]
CCOc1ccc2nc(SCC(=O)NC(=O)NCc3ccco3)[nH]c2c1	-8%	?	50µM*	-4%	?	-23%
Cn1c(SCc2ccccc2)nccc1=O	3%	52%	.	4%	-21%	-1%
CC(C)(C)c1ccc(C(=O)Nc2nc3nc(-c4ccccc4)cc(=O)n3[nH]2)cc1	.	?	45µM*	2%	-21%	-16%
CC(C)C(NC(=O)/C(=C/c1ccco1)NC(=O)c1ccc(Br)o1)C(=O)O (stereo unspecified)	-7%	?	40µM*	9%	20µM*	?
COc1ccc(CCNS(=O)(=O)c2ccc(F)c(C(=O)Nc3ccc(Cl)cc3)c2)cc1OC	.	-16%	-5%	-3%	-8%	-11%[60.1 µM]
Oc1ccc(/C=C/c2ccnc3ccccc23)cc1	6%	90%	5%	2%	-16%	-10%
Cc1cc2nc(-c3ccc(SCC(=O)N4CCOCC4)nc3)[nH]c2cc1C	-20%	?	?	-1%	-6%	-19%
CCNC(=O)CSc1ncnc2sccc12	-32%	?	?	4%	22µM*	-17%
COc1cc2nc(NC3CCN(C)CC3)nc(N3CCCN(C)CC3)c2cc1OC	.	-19%	.	?	.	-6%
COc1cccc(CNC(=O)CN2C(=O)CSc3c2c(C)nn3-c2ccccc2)c1OC	.	3%	-3%	-7%	-22%	-25%
CC[C@H](C)C1NC(=O)[C@H](CC(=O)O)NC(=O)c2cc([N+](=O)[O-])cc(I)c2NCCC(C(N)=O)NC1=O (stereo partly specified)	-16%[57.1 µM]	?	1%	-4%	25µM*	79µM*
COc1cc(OC)c2c(C)c(CC(=O)NCCc3ccccc3OC)c(=O)oc2c1	.	7%	2%	-2%	-12%	-4%
O=C(Nc1ccc(S(=O)(=O)Nc2nccs2)cc1)c1ccc(F)cc1	-6%	106%	-14%	-2%	-16%	-10%
O=C(O)CCC(=O)N1N=C(c2ccco2)CC1c1cccs1 (stereo unspecified)	-16%	-5%	?	9%	-9%	4%
CCOc1ccccc1NC(=O)C(Cc1ccccc1)NS(=O)(=O)c1ccc(Br)s1 (stereo unspecified)	.	37%	4%	-9%	-16%	0%
O=C(CCN1C(=O)/C(=C/c2ccc(Cl)cc2)SC1=S)Nc1ccc(C(=O)O)cc1	-5%	137%	37%	-3%	-1%	-13%
Oc1nc(Nc2ccc(Cl)cc2Cl)sc1/C=C1\C=Nc2ccccc21	?	?	?	?	14µM*	-26%
CC(C)=CCC/C(C)=C/CC/C(C)=C/CSCC(=O)O	.	.	.	.	.	2%[19.4 µM]
COc1ccc(/C=N/NC(=O)c2ccccc2O)cc1Cn1cc([N+](=O)[O-])cn1	-9%	-7%	56µM*	-4%	18%	-4%
O=C(Nc1nc(-c2cccs2)cs1)c1ccc([N+](=O)[O-])o1	-13%[11.6 µM]	?	.	5%	79µM*	-13%
CCn1c(=O)cc(OCC(=O)NCc2ccc(C)o2)c2ccccc21	-12%	-17%	12%	-9%	-1%	-16%
SMILES	WRN inhibitor	Pol iota inh	POLB inh	FEN1 inhibitor	Pol eta inh	Pol kappa inh
CCSc1nc2n(n1)C(c1ccc(CC)cc1)C(C(=O)Nc1ccccc1OC)=C(C)N2 (stereo unspecified)	.	2%	23%	-1%	6%	-1%[60.1 µM]
O=C(NCCc1ccccc1)c1cccc(Br)n1	.	.	.	.	.	-10%
COc1ccc(Cl)cc1NC(=O)c1ccc2c(c1)CCCN2S(C)(=O)=O	.	-13%	26%	-17%	-1%	0%
COc1cc2ccccc2cc1C(=O)OCC(=O)Nc1ccc(Br)cc1	.	.	.	?	.	89µM*
Cc1ccc(C(=O)Oc2coc(CSc3nnc(NC(=O)c4cccs4)s3)cc2=O)cc1	-13%[11.6 µM]	?	25µM*	-16%	?	?
CN(C)c1ccc(CNS(=O)(=O)c2ccc(-c3cc(C(F)(F)F)on3)s2)cc1	.	-21%	?	1%	8%	4%
O=C1c2c(O)cccc2Cc2cccc(O)c21	-6%	8%	.	9%	-21%	22µM*!
CC(CCC(=O)O)C1CCC2C3CC[C@@H]4CCCC[C@@]4(C)C3CC[C@@]12C (stereo partly specified)	.	.	.	.	.	-9%[60.1 µM]
CCOc1ccc(CCNC(=O)c2cc3cc4ccc(OC)cc4nc3s2)cc1OCC	.	24%	1%	-5%	-15%	14%
O=C(Nc1ccc(F)cc1F)c1cccc2c1C(=O)N(C1CCCCC1)C2	.	?	13µM*	11%	-22%	-39%
COc1ccc(NC(=O)c2nnn(CC(=O)Nc3c(C)cc(C)cc3C)c2N)cc1OC	.	34%	14%	-2%	-2%	1%
CCc1ccc(NC(=O)C(Cc2ccccc2)NS(=O)(=O)c2ccc3c(c2)c(=O)n(C)c(=O)n3C)cc1 (stereo unspecified)	.	-2%	34%	-12%	-3%	-12%
CN(C)c1ccc(/C=C/c2ccnc3ccc4ccccc4c23)cc1	.	?	.	11µM*	.	28µM*
Cc1c(CC(=O)O)c(=O)oc2c(C)c3occ(-c4ccc(F)cc4)c3cc12	-10%	-12%	50µM*	?	0%	7%
O=Cc1[nH]c2ccccc2c1N(C(=O)CCl)c1ccccc1	-6%	?	-10%	0%	20µM*	-11%
COc1cc(OC)c(/C=C/c2cc3c4ccccc4ccc3[n+](C)c2)c(OC)c1	.	2%	.	?	.	0%
CCOc1cc(/C=N/n2c(COc3ccccc3)n[nH]c2=S)ccc1O	4%	17%	2%	5%	-18%	8%
CCOc1ccc(S(=O)(=O)NCCc2csc(-c3ccc(Cl)cc3)n2)cc1	.	-19%	3%	-20%	-3%	-13%[60.1 µM]
